Bioassay records from PubChem BioAssay.
Compounds with a hit are over-represented: about 32% of the library has one in this group of screens.
CYP2C9 inhib: inhibitors of human CYP2C9; 96,000 tested, 20% active; P11712; inhibition, % at 5 µM; CYP2C9 Supersomes, luciferin-H conversion, luminescence;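 active = blocking of liver enzyme CYP2C9 beyond about 50% at 5 µM, limit read from the data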
Target sequence (P11712 whole entry, looked up): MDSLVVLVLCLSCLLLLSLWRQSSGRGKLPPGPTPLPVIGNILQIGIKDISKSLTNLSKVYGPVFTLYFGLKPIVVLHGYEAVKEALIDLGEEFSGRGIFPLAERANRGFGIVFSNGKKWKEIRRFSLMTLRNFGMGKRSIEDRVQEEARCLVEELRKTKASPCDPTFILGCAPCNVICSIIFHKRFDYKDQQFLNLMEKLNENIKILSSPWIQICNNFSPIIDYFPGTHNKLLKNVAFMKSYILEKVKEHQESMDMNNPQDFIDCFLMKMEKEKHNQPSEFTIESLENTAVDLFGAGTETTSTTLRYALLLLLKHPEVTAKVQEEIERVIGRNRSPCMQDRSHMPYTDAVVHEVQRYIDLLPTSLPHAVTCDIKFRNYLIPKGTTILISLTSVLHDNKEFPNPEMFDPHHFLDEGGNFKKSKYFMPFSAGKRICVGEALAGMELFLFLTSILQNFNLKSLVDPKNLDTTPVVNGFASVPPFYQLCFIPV
CYP2C19 activ: increases human CYP2C19 enzyme activity | P33261 | recombinant CYP2C19, luciferin-H EGE luminescence; active compounds read high; 0 = fully inhibited enzyme, 1 = untreated enzyme | activation factor at 5 µM | 96,000 tested, under 10 active | AID 1025;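 active = activation factor of at least 2 at 5 µM in the primary screen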;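 also: 0 = wells with 2.5 mM tranylcypromine and 1 = vehicle-only wells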
CYP2C19 inhib: inhibitors of human CYP2C19. P33261. CYP2C19 Supersomes, luciferin-H EGE luminescence, 30 min. inhibition, % at 5 µM. 96,000 tested, 21% active;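 active = CYP2C19 inhibition above a set limit at 5 µM in the primary screen, cut at about 50% in these data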;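 also: plate controls were negative control wells for no effect and 2.5 mM tranylcypromine positive control for full effect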
CYP2C9 act: activators of human CYP2C9. 96,000 tested, 1.4% active. activation factor at 5 µM. AID 1024. P11712. recombinant CYP2C9, luciferin-H conversion, luminescence; active compounds read high; factor 1 = untreated enzyme, 0 = blocked;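 active = activation factor of 2 or more for CYP2C9 at a 5 µM dose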;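 also: 0 = sulfaphenazole-blocked wells and 1 = vehicle-only wells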
PostGolgi ctrl: inhibits growth of the yeast control strain; efflux-deficient yeast background strain, growth absorbance A615, 16 h; inhibition, % at 10 µM; 98,000 tested, 5% active
PostGolgi yeast: growth inhibition of a yeast mutant, post-Golgi transport screen | inhibition, % at 10 µM | AID 739 | 98,000 tested, 0.9% active | post-Golgi transport phenotypic cell assay;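 also: yeast cells grown in 1536-well plates; yeast grown about 18 h at 30C before absorbance read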
Active calls of the source: *. Rule as the data show it, unless noted: active = inhibition above about 30%; inactive = the rest.

O=C(NCc1ccc2[nH]c3c(c2c1)CCCC3)N1CCOCC1 was read as CYP2C9 inhib 9, CYP2C19 activ 1, CYP2C19 inhib 0, CYP2C9 act 0.9, PostGolgi ctrl 30* and PostGolgi yeast 21.
`O=C(Nc1ccccc1Cl)c1ccccc1Oc1ccc(C(F)(F)F)cc1[N+](=O)[O-]` gave CYP2C9 inhib 88*, CYP2C19 activ 0.3, CYP2C19 inhib 73*, CYP2C9 act 0.1, PostGolgi ctrl 54* and PostGolgi yeast -1.
N#Cc1c(N)c(C(=O)c2ccc(Br)cc2)n2c1CCC2 was read as CYP2C9 inhib 2, CYP2C19 activ 1, CYP2C19 inhib -3, CYP2C9 act 1, PostGolgi ctrl 8 and PostGolgi yeast -6.
Screening O=C(CCCn1c(=O)[nH]c2ccsc2c1=O)NCc1cccs1 returned CYP2C9 inhib 28, CYP2C19 activ 0.9, CYP2C19 inhib 7, CYP2C9 act 0.7, PostGolgi ctrl 0 and PostGolgi yeast 16.
`CCc1nnc(NS(=O)(=O)c2ccc(N/C=C\C(=O)c3ccc(C)cc3)cc2)s1` gave CYP2C9 inhib 88*, CYP2C19 activ 0.9, CYP2C19 inhib 10, CYP2C9 act 0.1, PostGolgi ctrl 21 and PostGolgi yeast -6.
Screening CCCNS(=O)(=O)c1ccc(OCC(=O)OC)cc1 returned CYP2C9 inhib 56*, CYP2C19 activ 0.5, CYP2C19 inhib 53*, CYP2C9 act 0.4, PostGolgi ctrl 0 and PostGolgi yeast 4.
For O=C(Nc1ccc(S(=O)(=O)Nc2nccs2)cc1)c1cc(-c2ccccc2Cl)nc2ccccc12 the results were CYP2C9 inhib 52*, CYP2C19 activ 0.8, CYP2C19 inhib 18, CYP2C9 act 0.5, PostGolgi ctrl 9 and PostGolgi yeast -1.
CCC1(C)Cc2c(sc3nc4n(c(=O)c23)CCS4)CO1 (stereo not given) was read as CYP2C9 inhib 51*, CYP2C19 activ 0.4, CYP2C19 inhib 64*, CYP2C9 act 0.5, PostGolgi ctrl -2 and PostGolgi yeast 4.
Screening COc1ccc(/C=C(/C#N)C(=O)Nc2cccc(C)c2C)cc1C(=O)O returned CYP2C9 inhib 16, CYP2C19 activ 0.4, CYP2C19 inhib 58*, CYP2C9 act 0.8, PostGolgi ctrl 3 and PostGolgi yeast -8.
For CCCCn1cnc2cc(NCc3cccc(OC)c3O)ccc21 the results were CYP2C9 inhib 1, CYP2C19 activ 0.6, CYP2C19 inhib 44, CYP2C9 act 1, PostGolgi ctrl 6 and PostGolgi yeast -3.
`C=CCn1c(SCC(=O)Nc2sc3c(c2C#N)CCC3)nnc1C1COc2ccccc2O1` (stereo not given) gave CYP2C9 inhib 66*, CYP2C19 activ 0.9, CYP2C19 inhib 7, CYP2C9 act 0.3, PostGolgi ctrl 18 and PostGolgi yeast 7.
Screening COc1ccc2c(=O)c(-c3ccccc3)c(C)oc2c1 returned CYP2C9 inhib 12, CYP2C19 activ 0.8, CYP2C19 inhib 19, CYP2C9 act 0.9, PostGolgi ctrl 5 and PostGolgi yeast 11.
Screening CC(C)n1c(SCC(=O)N2c3ccccc3Sc3ccccc32)nc2c1c(=O)n(C)c(=O)n2C returned CYP2C9 inhib 12, CYP2C19 activ 1.1, CYP2C19 inhib -12, CYP2C9 act 0.9, PostGolgi ctrl 39* and PostGolgi yeast 21.
`O=C(CSc1nc(-c2ccccc2)cs1)NC(=O)NCc1ccco1` gave PostGolgi ctrl -4 and PostGolgi yeast -4.
Screening CCCCN(C(=O)CNC(=O)c1ccco1)C(C(=O)NC1CCCC1)c1ccc(OC)cc1 (stereo not given) returned CYP2C9 inhib 12, CYP2C19 activ 0.6, CYP2C19 inhib 39, CYP2C9 act 0.9, PostGolgi ctrl 4 and PostGolgi yeast -3.
Screening CCOC(=O)C1=C(C)OC(N)=C(C#N)C1c1c(C)nn(-c2ccccc2)c1Cl (stereo not given) returned CYP2C9 inhib 74*, CYP2C19 activ 0.2, CYP2C19 inhib 83*, CYP2C9 act 0.3, PostGolgi ctrl 28 and PostGolgi yeast -4.
`N#Cc1nc(-c2cccs2)oc1N1CCOCC1` gave CYP2C9 inhib 7, CYP2C19 activ 0.6, CYP2C19 inhib 37, CYP2C9 act 0.9, PostGolgi ctrl 10 and PostGolgi yeast 2.
Screening O=C(CC(=O)NCc1cccnc1)NCc1cccnc1 returned CYP2C9 inhib 3, CYP2C19 activ 0.8, CYP2C19 inhib 15, CYP2C9 act 1, PostGolgi ctrl -2 and PostGolgi yeast -2.
CCSc1nnc(NC(=O)C2Cc3ccccc3CN2C(=O)c2ccco2)s1 (stereo not given) was read as CYP2C9 inhib 53*, CYP2C19 activ 0.8, CYP2C19 inhib 23, CYP2C9 act 0.5, PostGolgi ctrl 7 and PostGolgi yeast 22.
COc1ccc(CN2C(=O)C(O)(CC(=O)c3c(C)n[nH]c3C)c3ccccc32)cc1OC (stereo not given) was read as CYP2C9 inhib 7, CYP2C19 activ 0.8, CYP2C19 inhib 20, CYP2C9 act 0.9, PostGolgi ctrl 15 and PostGolgi yeast 5.
`CN(Cc1nc(-c2cccnc2)no1)S(=O)(=O)c1ccc(Br)cc1` gave CYP2C9 inhib 38, CYP2C19 activ 0.7, CYP2C19 inhib 29, CYP2C9 act 0.6, PostGolgi ctrl 8 and PostGolgi yeast -4.
`CCOc1ccc(C2CC(c3ccc(OC)cc3)n3ncnc3N2)cc1` (stereo not given) gave CYP2C9 inhib 38, CYP2C19 activ 0.9, CYP2C19 inhib 6, CYP2C9 act 0.6, PostGolgi ctrl 7 and PostGolgi yeast -6.
`CC(OC(=O)CN(C)S(=O)(=O)c1ccc(Cl)cc1)C(=O)Nc1ccc(N2CCOCC2)cc1` (stereo not given) gave CYP2C9 inhib -7, CYP2C19 activ 0.9, CYP2C19 inhib 9, CYP2C9 act 1.1, PostGolgi ctrl 3 and PostGolgi yeast -2.
CCOC(=O)c1cccc(NC(=O)c2cccs2)c1 was read as CYP2C9 inhib 63*, CYP2C19 activ 0.5, CYP2C19 inhib 49, CYP2C9 act 0.4, PostGolgi ctrl 11 and PostGolgi yeast 2.
For Cc1ccsc1CN1CCN(c2ccccn2)CC1 the results were CYP2C9 inhib 70*, CYP2C19 activ 0.1, CYP2C19 inhib 93*, CYP2C9 act 0.3, PostGolgi ctrl 7 and PostGolgi yeast 13.
Screening COC(=O)NNC(=O)c1ccccc1C returned CYP2C9 inhib -5, CYP2C19 activ 1.1, CYP2C19 inhib -13, CYP2C9 act 1, PostGolgi ctrl 5 and PostGolgi yeast -4.
`O=C(NCc1cc(C(F)(F)F)cc(C(F)(F)F)c1)C1CC(c2ccccc2[N+](=O)[O-])=NO1` (stereo not given) gave CYP2C9 inhib -10, CYP2C19 activ 0.5, CYP2C19 inhib 48, CYP2C9 act 1.1, PostGolgi ctrl 20 and PostGolgi yeast -7.
For CCS(=O)(=O)N1CCN(C(=O)c2cc(OC)cc(OC)c2)CC1 the results were CYP2C9 inhib -9, CYP2C19 activ 0.7, CYP2C19 inhib 31, CYP2C9 act 1.1, PostGolgi ctrl 31* and PostGolgi yeast 2.
